In the supplement of paper PMC6555819:

What was measured:
Test in all cases: PBM binding z-score (relative to random genomic background probes); higher = stronger binding; sequences stand for … in GC…GCGATTGACAGCGTAGAATGAAGG
[1] = test system: FXR:RXRa (NR concentration 270 nM, RXRa partner concentration 90 nM)
Outline: (§1)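 Antibodies against each partner of ligand-free nuclear receptor dimers (one per run) detected binding on custom Agilent 4×180K protein-binding microarrays after 1 h incubation. The double-stranded probes had 34-nt variable regions carrying direct-repeat seeds, single-nucleotide variants, half-site ablations and random human genomic background sequences. Binding z-scores, from regression-normalized fluorescence, use the random background probes as reference.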

[2] = test system: LXRa:RXRa (NR concentration 270 nM, RXRa partner concentration 90 nM)
Outline: as §1

[3] = test system: LXRa homodimer (NR concentration 270 nM)
Outline: as §1

[4] = test system: LXRb:RXRa (NR concentration 270 nM, RXRa partner concentration 90 nM)
Outline: as §1

[5] = test system: LXRb homodimer (NR concentration 270 nM)
Outline: as §1

[6] = test system: PPARa:RXRa (NR concentration 270 nM, RXRa partner concentration 90 nM)
Outline: as §1

[7] = test system: PPARg:RXRa (NR concentration 180 nM, RXRa partner concentration 90 nM)
Outline: as §1

[8] = test system: PPARg:RXRa 270nM:90nM, anti-RXR (NR concentration 270 nM, RXRa partner concentration 90 nM)
Outline: as §1

[9] = test system: PPARg:RXRa 30nM:10nM, anti-RXR (NR concentration 30 nM, RXRa partner concentration 10 nM)
Outline: as §1

[10] = test system: PPARg:RXRa 90nM:30nM, anti-RXR (NR concentration 90 nM, RXRa partner concentration 30 nM)
Outline: as §1

[11] = test system: PPARg:RXRa DBDmut IVT, anti-RXR (DBD mutation: RXRa K156A/R161A, NR concentration 270 nM, RXRa partner concentration 90 nM)
Outline: as §1

[12] = test system: PPARg:RXRa IVT, anti-PPARg (NR concentration 270 nM, RXRa partner concentration 90 nM)
Outline: as §1

[13] = test system: PPARg DBDmut:RXRa IVT, anti-PPARg (DBD mutation: PPARg1 K132A/R137A, NR concentration 270 nM, RXRa partner concentration 90 nM)
Outline: as §1

[14] = test system: PPARg DBDmut IVT, anti-PPARg (DBD mutation: PPARg1 K132A/R137A, NR concentration 270 nM)
Outline: as §1

[15] = test system: PPARg homodimer (NR concentration 180 nM)
Outline: as §1

[16] = test system: PXR:RXRa (NR concentration 270 nM, RXRa partner concentration 90 nM)
Outline: as §1

[17] = test system: PXR homodimer (NR concentration 270 nM)
Outline: as §1

[18] = test system: RARa:RXR (NR concentration 270 nM, RXRa partner concentration 90 nM)
Outline: as §1

[19] = test system: RARa homodimer (NR concentration 270 nM)
Outline: as §1

[20] = test system: RARb:RXRa (NR concentration 270 nM, RXRa partner concentration 90 nM)
Outline: as §1

| Sequence | PBM binding z-score [1] | PBM binding z-score [2] | PBM binding z-score [3] | PBM binding z-score [4] | PBM binding z-score [5] | PBM binding z-score [6] | PBM binding z-score [7] | PBM binding z-score [8] | PBM binding z-score [9] | PBM binding z-score [10] | PBM binding z-score [11] | PBM binding z-score [12] | PBM binding z-score [13] | PBM binding z-score [14] | PBM binding z-score [15] | PBM binding z-score [16] | PBM binding z-score [17] | PBM binding z-score [18] | PBM binding z-score [19] | PBM binding z-score [20] |
| --- | --- | --- | --- | --- | --- | --- | --- | --- | --- | --- | --- | --- | --- | --- | --- | --- | --- | --- | --- | --- |
| TCTCGGAGGACACGAAGGCCAGAGCTTTCCAGAG | 0.413 | -0.099 | -0.863 | -0.477 | -0.953 | 0.156 | -0.048 | 0.609 | 1.81 | 1.36 | 1.5 | 0.0169 | -0.633 | -1.61 | -0.704 | -0.278 | -0.919 | -0.235 | -1.31 | 1.82 |
| GCTCGGAGGACAAGTTCAGAGCTTTGTCCGTAGA | 0.263 | 0.115 | -0.227 | 0.0203 | -0.625 | 0.311 | -0.94 | -0.31 | -1.15 | -0.738 | -0.557 | -0.546 | -1.36 | -1.47 | -0.526 | 0.977 | 0.281 | 0.489 | -1.39 | 1.92 |
| GCATATAGGTAATACAGGGTGAAAGTCCGATTGT | 0.317 | 0.746 | -0.223 | 0.369 | -0.0682 | 1.92 | 1.44 | 1.47 | 0.819 | 0.965 | 4.15 | 3.22 | 1.15 | 0.404 | 1.08 | 0.411 | 0.164 | 1.35 | 0.52 | 0.281 |
| GATACAGGGACAGCTAGAGGCCAGAGTATGGAAA | -0.243 | -0.821 | -0.464 | -0.674 | -0.57 | -0.178 | 0.636 | -0.579 | -0.2 | -0.369 | -0.328 | -0.138 | -0.157 | -0.323 | 0.377 | -0.289 | 0.168 | 0.0222 | 0.173 | 0.833 |
| CAAACTAGGTCAAGAGGTCTAAGTCCGCTTCCCG | 3.48 | 2.8 | 0.46 | 1.7 | -0.0852 | 4.97 | 7.75 | 6.93 | 4.73 | 6.71 | 7.99 | 8.45 | 1.43 | 2.57 | 1.86 | 1.66 | -0.00755 | 2.65 | 0.497 | 4.1 |
| CCGATTGGGGCAAAGGTTACCATACTCAGTACGA | 1.84 | 1.62 | -0.0955 | 2.33 | -0.878 | 4.89 | 8.96 | 8.43 | 7.85 | 8.46 | 2.91 | 4.24 | 0.329 | 0.0522 | 1.15 | 2.32 | -0.232 | 3.81 | -0.223 | 2.31 |
| CCTCGGAGGACAACATGAGGTCAGAGCTGCCAGA | 1.56 | 3.37 | 3.95 | 2.18 | -0.278 | 2.38 | 0.717 | 0.534 | -0.623 | 0.0899 | 0.44 | 0.437 | -0.816 | -1.02 | 1.69 | 2.8 | 0.437 | 2.67 | 0.194 | 3.04 |
| TTACCAAGGTGAAATGTCGTTGATGCACGCCTTG | 0.891 | 0.622 | -0.432 | 0.388 | -0.436 | 2.35 | 2.41 | 3.4 | 1.94 | 3.36 | 2.04 | 2.84 | 0.312 | 0.465 | 0.892 | 0.271 | -0.455 | 0.706 | -0.394 | 1.44 |
| GCTCCTAGGTCAGGTTGGTCAGCTAACGGGTACG | 1.88 | 1.13 | 0.0623 | 1.09 | 0.0222 | 2.12 | 0.889 | 1.34 | -0.42 | 0.479 | 3.08 | 2.33 | 0.131 | -0.79 | 0.823 | 0.632 | 0.2 | 1.26 | -0.173 | 3.58 |
| TTACCAGGGTGAAAGGTCGTTGATGCACGCCTTG | 3.76 | 3.21 | 0.701 | 3.12 | -0.0752 | 5.36 | 8.62 | 7.7 | 6.89 | 9.22 | 2.27 | 4.77 | 0.849 | 0.523 | 3.33 | 4.25 | 0.522 | 5.93 | 0.262 | 2.59 |
| TGAATGAGTTTATAAGATCAGGGAACGTTGCAAA | -0.262 | -0.382 | -0.288 | -0.209 | -0.337 | 0.00137 | 0.119 | 0.389 | 0.73 | 0.5 | -0.937 | -0.179 | 0.631 | 0.748 | 0.106 | 0.215 | 0.318 | 0.174 | 0.105 | -0.00933 |
| CGTCAAAGTTCAACTAAGGTACCGTAAAGCACGC | 7.12 | 6.16 | 4.3 | 4.18 | 2.24 | 5.12 | 4.93 | 5.42 | 2.29 | 4.15 | 0.831 | 1.71 | 0.452 | 0.671 | 2.68 | 4.87 | 3.81 | 3.96 | 1.72 | 5.21 |
| TTACCTAGGTGAAAGGTCGTTGATGCACGCCTTG | 3.04 | 2.96 | 0.393 | 2.74 | -0.415 | 5.66 | 10.4 | 9.22 | 9.2 | 10.2 | 5.23 | 6.14 | 1.6 | 0.889 | 1.73 | 3.69 | 0.261 | 4.82 | -0.203 | 2.38 |
| TCTATTAGTTGAAGGGCAACAGACGAGTCCGTTT | 0.85 | 0.613 | 0.367 | 0.805 | 0.326 | 0.993 | 0.441 | 2.09 | 3.73 | 2.9 | 2.12 | 0.473 | 0.759 | 0.516 | 1.01 | 0.991 | 0.988 | 0.764 | 1.52 | 1.55 |
